The campaign covered roughly 68,000 compounds. About 2,700 (4%) showed an effect of 50% or more. The sample holds strong results, similar compounds and a random draw of the others, so the mix is not that of the screen.

In this assay the test system is Plasmodium berghei. Description: Screen against P. berghei liver stage (PbLuc), transformed with Luciferase, at 2uM. It is filed as functional, HepG2. The following applies: tested at 2 uM.
As for `COCCN(CC(F)F)c1cc(COC)nc2ncnn12`, the INHIBITION was determined as 69.52%.
For `COCCN1C[C@H]2CN(C(=O)NCc3ccccc3)CCN2C1=O` the value was 14.21%.
Regarding `CCc1nnc(C(C)N(C)Cc2c(C)nn(-c3ccccc3)c2C)o1` (configuration not stated), the INHIBITION came to 63.1%.
For `CCCN(CC1CC1)S(=O)(=O)c1ccc(NC(C)=O)cc1` the value was -13.12%.
Take `CC(C)n1ncc2c1NC(=O)CC21C(=O)Nc2c(Cl)ccc(Cl)c21` (configuration not stated): the INHIBITION is -40.36%.
For the compound `CC(C)=CCN1C[C@@H]2CC[C@H]1CN(S(=O)(=O)c1cccnc1)C2`, the INHIBITION is listed as 54.75%.
For `Fc1ccc(C(CNc2ccncn2)N2CCCC2)cc1` (configuration not stated), the INHIBITION was 30.93%.
Next, `O=C(c1cccc2c1OCCO2)N1CCCCC1Cn1cccn1` (configuration not stated): -46.81%; `O=C(NCc1nn(-c2ccccc2)c2c1CCC2)NC1CCC(O)CC1` (configuration not stated): -43.23%.
On to `CCCC(NC(=O)c1cc(C)ccc1O)c1nnn[nH]1` (configuration not stated), for which the INHIBITION is on record as -7.9%.
Next, `CCN(CC1CN(CC2CCC2)CCO1)c1cccnn1` (configuration not stated): 47.61%; `CNc1cc(C)nc(C2CN(Cc3cncs3)CCO2)c1` (configuration not stated): -29.68%; `CS(=O)(=O)N1CC[C@]2(O)CCN(CCCC(=O)c3ccccc3)C[C@@H]2C1`: -30.08%.
For `COCCN1CCOCC12CCN(c1cnccn1)CC2` the value was 10.71%; for `Cc1noc([C@H]2C[C@H]3OCC[C@H]3N(Cc3ccncc3)C2)n1`, 29.81%; for `O=S(=O)(Cc1ccc(Br)cc1)NCCO`, 17.51%.
As to `Cc1ccc(CN2CCOC3(CCCN(c4cccc(F)c4)C3)C2)o1` (configuration not stated), the INHIBITION is recorded as 22.15%.
Next, `NCC1[C@H]2CN(Cc3ccccc3)C[C@@H]12` (some centres not stated): 55.7%; `CC(C)NC(=O)N1Cc2nccn2CC(CN2CCCC2)C1` (configuration not stated): 2.5%; `O=C1NCCO[C@H]2CN(C(=O)CCc3ccccc3Cl)CC[C@@H]12`: 46.58%.
Next, `CCc1csc(C2CCCN(C(=O)c3ccc(=O)n(C)n3)C2)n1` (configuration not stated): 26.51%; `Cc1cc(C)n(C2CCCN(C(=O)c3ccnc(N(C)C)c3)C2)n1` (configuration not stated): 3.17%.
Take `CN(C)S(=O)(=O)N1C[C@H]2CC[C@@H](C1)N(Cc1cccc(C#N)c1)C2`: the INHIBITION is -19.83%.
For the compound `Cc1cnc(N2CCC3(CCCN3C(=O)c3ccco3)CC2)nc1`, the INHIBITION is 26.01%.
Next, `CCOC(=O)NC(CNC(=O)c1ccccn1)CC(C)C` (configuration not stated): -15.54%.
For `O=C(c1ccncc1)N1C[C@H]2CC[C@@H](C1)N(C(=O)C1CCCC1)C2` the value was 63.1%.
Next, `Cc1cc(CN2CC[C@H]3[C@H]2CCN3S(C)(=O)=O)oc1C`: -12.98%.
Regarding `Cc1cc(C(C)(O)CNC(=O)c2ccc(Br)o2)c(C)o1` (configuration not stated), the INHIBITION is recorded as 27.32%.
Next, `NCCO[C@H]1C[C@@H](O)C12CCN(Cc1c(F)cccc1F)CC2`: 2.9%.
For `O=C(c1nc2c(o1)CN(CC1CCC1)C2)N1CCCC1`, the INHIBITION turned out to be 12.68%.
For `COCC[C@]1(O)CCN(S(=O)(=O)c2ccc(C)cc2OC)C[C@H]1C` the value was 69.67%; for `CCc1noc(CN(CC)C(=O)CC2C(=O)NCCN2CC=C(C)C)n1` (configuration not stated), 3.66%.
For `O=C(Nc1ccccc1)N1CCn2nnc(COc3cccnc3)c2C1` the value was 11.72%; for `CCN1C(=O)CCC12CCCN(Cc1nccs1)CC2` (configuration not stated), -23.02%.
For `O=C(N1CCCC(n2cncn2)C1)C1(c2ccccc2F)CCCC1` (configuration not stated) the value was -15.28%.
For the compound `CCN1CCN(CC(O)c2ccc(F)cc2)CC1` (configuration not stated), the INHIBITION is -5.15%.
On to `COCc1nnc(C(=O)N(C)Cc2ccc(OC)cc2)o1`, for which the INHIBITION was found to be 14.55%.
On to `C[C@H]1C[C@@H]2CCN(C(=O)c3ccncc3)C[C@H]2O1`, for which the INHIBITION amounted to -15.25%.
For `CCCc1nc(C)cc(N2CCNC(C(=O)NCc3cccnc3)C2)n1` (configuration not stated) the value was 19.81%; for `CCOCC1CN(c2ccncn2)Cc2cnn(CC)c21` (configuration not stated), 32.69%; for `COCCN1C(=O)[C@@H]2CC[C@H]1CN(c1ncccn1)C2`, 57.34%.
With `CC(C)c1nccn1Cc1cc(C(=O)NCC(F)(F)F)n[nH]1`, the INHIBITION is given as -7.52%.
Next, `c1ccc(-n2cc(CN3CCCC3Cn3cncn3)nn2)cc1` (configuration not stated): 15.47%.
As for `O=C(C1CC1)N1CCC[C@]2(C[C@@H](OCc3ccncc3)CO2)C1`, the INHIBITION stood at 2.4%.
Next, `CS(=O)(=O)NCCCN1CCCC1c1ccsc1` (configuration not stated): 51.46%; `Cc1cc2nc(SCC(=O)N3CCOCC3)n(CCC(C)C)c(=O)c2[nH]1`: 44.15%.
Consider `Cc1nc(C2CCCN2CC(=O)N2CCc3ccccc32)no1` (configuration not stated), for which the INHIBITION is given as 47.93%.
As for `Cc1cc(CN2CCN(CC(O)c3ccc(C)c(C)c3)CC2)no1` (configuration not stated), the INHIBITION is recorded as -29.69%.
Consider `Cc1cc(C(C)NC(=O)c2c[nH]c(=O)c(Cl)c2)c(C)o1` (configuration not stated), for which the INHIBITION is listed as 25.72%.
In the case of `CC(C)c1nnc2n1CCN(C(=O)CN1CCc3sccc3C1)C2`, the INHIBITION is recorded as -9.3%.
In the case of `COc1cc(N2CCC3(CCCN(C(=O)c4cnccn4)C3)C2)ncn1` (configuration not stated), the INHIBITION was -42.01%.
For `Cc1cn[nH]c1C1COCCN1C(=O)c1ccc2[nH]nnc2c1` (configuration not stated) the value was 37.33%.

The values are drawn from ChEMBL document CHEMBL4513216, “Probing the Open Global Health Chemical Diversity Library for Multistage-Active Starting Points for Next-Generation Antimalarials” (ACS Infect Dis, 2020).
